From PubChem BioAssay AID1159580 (chemical genetic matrix, 2015)
Out of some 5,500 compounds screened, about 2,000 (36%) were called active. Roughly 18% stayed inconclusive and do not appear here. Cut-off read from the data, not from the text of the source: active = normalized growth mostly below about 0.91 (no sharp cut-off); inconclusive = no clear call, values can overlap the other calls; inactive = mostly above about 0.92. The list shows a part of the results.

Assay: chemical genetic growth profiling, strain panel (AID 1159580);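 note: tested at 20 µM; growth read once vehicle control cultures reached saturation at 30 °C; 1 = growth at the plate median or of vehicle wells; lower values mean less growth of the strain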
Conditions: S. cerevisiae deletion strains, growth OD

Measured: normalized growth

C=Cc1c2[nH]c(c1C)Cc1[nH]c(c(C)c1C=C)C=C1N=C(C=c3[nH]c(c(C)c3CCC(=O)O)=C2)C(CCC(=O)O)=C1C
inactive: locus YAL013W, strain DEP1, stronger effect = lower value 0.99 | locus YAL040C, strain CLN3, stronger effect = lower value 0.989 | locus YCL061C, strain MRC1 (second series), stronger effect = lower value 1.01 | locus YDR363W, strain ESC2, stronger effect = lower value 1.05 | locus YER002W, strain NOP16, stronger effect = lower value 0.987 | locus YGR078C, strain PAC10, stronger effect = lower value 1.01 | locus YJR075W, strain HOC1, stronger effect = lower value 1.01 | locus YMR307W, strain GAS1, stronger effect = lower value 1.01 | locus YNL153C, strain GIM3, stronger effect = lower value 0.799 | locus YNL175C, strain NOP13, stronger effect = lower value 0.993 | locus YNL197C, strain WHI3, stronger effect = lower value 0.972 | locus YNL224C, strain SQS1, stronger effect = lower value 1.01 | locus YOR083W, strain WHI5 (second series), stronger effect = lower value 1.01
